This passage reports viability index results from the supplement of paper PMC4723716.

The test system of this experiment is Plasmodium falciparum NF54 stage V gametocytes. Kind of experiment: viability index relative to DMSO control (fraction); higher = less gametocyte killing. As to conditions: 2.5 µM, incubation time: 72 h. An outline of the steps: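 Viability index is the count of red-stained particles in a well divided by the plate mean of solvent-only wells. Particles of 20–70 µm2 were counted in one imaged field per well after one to two hours with 3 µl of 2.5 µM MitoTracker Red CMXRos and 0.13% saponin. Before staining, P. falciparum NF54 stage V gametocytes in serum-free medium (0.75% gametocytemia, 1.25% hematocrit, 10 µl, 1,536-well plates) were kept with compound at 2.5 µM for 72 hr at 37°C under low oxygen.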

[1] abbreviates: library set: Broad Institute DOS.
[2] abbreviates: library set: Broad Institute Blood Stage.

± gives the uncertainty stated by the source. In all, about 9,900 compounds were measured (“viability index relative to DMSO control”: median about 1, lowest 2% from about 0.85 on). Only a selection was taken, and the lowest values are over-represented in it overall.

Regarding `OC[C@H]1[C@@H](c2ccc(-c3cccc(F)c3)cc2)[C@@H]2CN(Cc3cncnc3)CCCCN12`, the viability index under setting [1] came out at 0.963 ± 0.1.

Regarding `COc1ccccc1S(=O)(=O)N1[C@@H]2CNC[C@H]1[C@@H]2c1ccc(-c2ccncc2)cc1`, the viability index under setting [1] stood at 1.06 ± 0.032.

Under setting [1], `CCCC#Cc1ccc2c(c1)O[C@H](CN(C)Cc1ccccn1)[C@@H](C)CN([C@@H](C)CO)S2(=O)=O` came in with a viability index of 1.02 ± 0.084.

For the compound `CC(C)NC(=O)Nc1cccc2c1O[C@@H](CN(C)C(=O)Nc1ccccc1)[C@H](C)CN([C@H](C)CO)C2=O`, the viability index under setting [1] amounted to 1.05 ± 0.17.

`CN(C)C(=O)c1cccc(-c2ccc3c(c2)[C@H]2[C@H](CCN2C(=O)Cc2ccccc2)[C@H](CO)N3)c1` yielded a viability index under setting [1] of 1.03 ± 0.03.

`CN1CCN(C(=O)C[C@@H]2CC[C@H]3[C@H](COc4ccc(NC(=O)C5CCOCC5)cc4C(=O)N3C)O2)CC1` had a viability index under setting [1] of 1.05 ± 0.029.

`COc1cccc(C#Cc2ccc([C@H]3[C@H]4CN(C(=O)Cc5cccnc5)CC(=O)N4[C@H]3CO)cc2)c1` showed a viability index under setting [1] of 1.057 ± 0.0037.

The compound `CC(C)CC#Cc1ccc([C@H]2[C@@H](CO)N3CCCCN(C(=O)Nc4ccccc4)C[C@@H]23)cc1` had a viability index under setting [1] of 1.02 ± 0.057.

Consider `COc1ccccc1CN1C[C@@H](C)[C@H](OC)CN(C)C(=O)c2ccc(NC(=O)Nc3ccccc3OC)cc2OC[C@H]1C`, for which, under setting [2], the viability index worked out at 0.855 ± 0.025.

`COCC#Cc1ccc([C@H]2[C@H]3CN(C(=O)C4CCCCC4)CC(=O)N3[C@H]2CO)cc1` gave a viability index under setting [1] of 1.01 ± 0.034.

On to `COc1ccccc1C#Cc1ccc([C@H]2[C@@H](C#N)N(C(=O)C3CCCCC3)[C@H]2CO)cc1`, for which the viability index under setting [2] was determined as 0.345 ± 0.087.

As for `COc1ccc(NC(=O)N2C[C@@]3(C2)CN([C@H](CO)c2c3c3ccc(OC)cc3n2C)C(=O)C2CCC2)cc1`, under setting [2], the viability index was 0.841 ± 0.05.

Compound `CCC(=O)N1[C@H](CO)[C@@H]2c3ccccc3N(C(=O)c3cnccn3)C[C@@H]21` came in with a viability index under setting [1] of 0.908 ± 0.3.

As to `COc1ccc2c3c([nH]c2c1)[C@@H](CO)N(C[C@]31CCN(CC1)C(=O)Cc1cccnc1)S(=O)(=O)c1ccc(C)cc1`, the viability index under setting [1] came to 0.827 ± 0.019.

`OC[C@@H]1[C@H](c2ccc(-c3cccnc3)cc2)[C@@H]2CN(Cc3ccccn3)CCCCN12`: the viability index under setting [1] amounted to 1.04 ± 0.06.

In turn, `COc1cccc(C#Cc2ccc([C@H]3[C@@H](CO)N(C(=O)C4CCCC4)[C@H]3C#N)cc2)c1` had a viability index under setting [2] of 0.882 ± 0.054.

On to `Cc1ccccc1S(=O)(=O)N1C[C@@H]2N[C@H](C1)[C@@H]2c1ccc(-c2cccc(C#N)c2)cc1`, for which, under setting [1], the viability index came out at 0.903 ± 0.018.

Turning to `CN1C(=O)c2cc(NC(=O)Nc3ccc(Cl)cc3)ccc2OC[C@@H]2O[C@@H](CC(=O)NCCN3CCCCC3)CC[C@H]21`, under setting [1], the viability index came out at 0.838 ± 0.04.

`CN1C(=O)c2cc(NC(=O)c3ccc4c(c3)OCO4)ccc2OC[C@H]2O[C@@H](CC(=O)O)CC[C@@H]21` returned a viability index under setting [1] of 1.11 ± 0.071.

Under setting [1], `N#C[C@H]1[C@H](c2ccc(C#Cc3cccc(F)c3)cc2)[C@@H](CO)N1C(=O)C1CCOCC1` displayed a viability index of 1.12 ± 0.025.

Regarding `O=C(C[C@H]1C[C@@H]2c3cc(NC(=O)Nc4ccccc4)ccc3O[C@@H]2[C@H](CO)O1)NCc1ccccc1`, under setting [1], the viability index was 1.06 ± 0.03.

Regarding `CN(C)CC(=O)N1[C@H](C#N)[C@H](c2ccc(C#CC3CCCCC3)cc2)[C@@H]1CO`, under setting [1], the viability index came out at 0.981 ± 0.11.

For `COc1ccc(NC(=O)Nc2cccc3c2O[C@@H](CN(C)Cc2ccc(C(=O)O)cc2)[C@@H](C)CN([C@@H](C)CO)C3=O)cc1`, under setting [1], the viability index was 0.95 ± 0.17.

With `Cc1ccc(S(=O)(=O)Nc2ccc3c(c2)C(=O)N([C@@H](C)CO)C[C@@H](C)[C@@H](CN(C)S(=O)(=O)c2cccs2)OCCCC[C@@H](C)O3)cc1`, the viability index under setting [1] was determined as 1.13 ± 0.23.

Compound `CCS(=O)(=O)N(C)C[C@@H]1N[C@H](CO)[C@@H]1c1ccc(-c2ccccc2F)cc1` registered a viability index under setting [1] of 1.05 ± 0.031.

Under setting [1], `CC(C)CC#Cc1ccc([C@H]2[C@H]3CN(C(=O)Nc4ccccc4)CCCCN3[C@H]2CO)cc1` yielded a viability index of 0.99 ± 0.061.

Under setting [1], `N#Cc1cccc(-c2ccc([C@@H]3[C@@H]4CN(C(=O)c5ccc6c(c5)OCO6)C[C@H]3N4)cc2)c1` yielded a viability index of 0.896 ± 0.077.

Under setting [1], `N#Cc1ccc(-c2ccc([C@H]3[C@@H]4CN(C(=O)c5cccnc5)C[C@H]3N4)cc2)cc1` gave a viability index of 1.15 ± 0.046.

Under setting [1], `CC(C)(C)S(=O)N1Cc2cc(C(=O)N3CCN(Cc4ccccc4)CC3)nc(-c3cccc(-c4cc5ccccc5o4)c3)c2[C@H]1CCO` (some centres undefined) gave a viability index of 0.7362 ± 0.0068.

In turn, `C[C@H](CO)N1C[C@H](C)[C@@H](CN(C)Cc2ccc3cccnc3c2)OCc2cnnn2CCCC1=O` yielded a viability index under setting [1] of 1.07 ± 0.014.

In turn, `COc1ccc(C(=O)Nc2ccc3c(c2)C(=O)N(C)[C@H]2CC[C@H](CC(=O)NCC4CC4)O[C@H]2CO3)cc1` gave a viability index under setting [1] of 0.823 ± 0.15.

Under setting [1], `Cc1ccccc1-c1ccc2c(c1)O[C@@H](CN(C)C(=O)Nc1ccc(C(F)(F)F)cc1)[C@H](C)CN([C@@H](C)CO)S2(=O)=O` showed a viability index of 1.09 ± 0.078.

Under setting [1], `COc1ccccc1CN1CC[C@@H]2[C@H]1c1cc(C3=CCCCC3)ccc1N[C@@H]2CO` showed a viability index of 0.8126 ± 0.0046.
